Measurements as given in paper PMC7862700, “An all-to-all approach to the identification of sequence-specific readers for epigenetic DNA modifications on cytosine”.

Experiments:
Assay in all cases: DAPPL (digital affinity profiling via proximity ligation, sequencing); 10 mM Tris-HCl pH 7.5, 50 mM NaCl, 1 mM DTT, 4% glycerol, room temperature, 30 min; GST-TFs on glutathione beads, 16-mer random dsDNA library, 0.1% formaldehyde crosslink after washing; high values mean tight binding
FEV = molecular target: T1, FEV (Homo sapiens, UniProt Q99581 1-238); details: protein: recombinant; tags: N-terminal GST; dsDNA, one strand shown
T1 sequence: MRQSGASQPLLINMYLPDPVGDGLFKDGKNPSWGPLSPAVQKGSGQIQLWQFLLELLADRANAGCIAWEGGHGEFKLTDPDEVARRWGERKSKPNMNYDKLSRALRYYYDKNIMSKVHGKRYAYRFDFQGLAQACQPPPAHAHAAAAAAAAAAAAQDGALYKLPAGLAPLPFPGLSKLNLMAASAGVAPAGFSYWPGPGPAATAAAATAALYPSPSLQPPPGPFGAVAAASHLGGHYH
Procedure, shortened: (§1)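 Each value of binding signal is a hexamer's read frequency for a factor divided by the same hexamer's frequency in the tag-only sample. Barcoded, bead-captured GST fusions of human transcription factors made in yeast were pooled with that sample and incubated with 200 nmole of a random double-stranded 16-mer DNA library in Tris/NaCl/DTT/glycerol buffer at room temperature for 30 min. Washing, 0.1% formaldehyde crosslinking, proximity ligation, PCR and Illumina NextSeq500 sequencing followed.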

ETV5 = ETV5 (Homo sapiens, UniProt P41161 1-510); details: protein: recombinant; tags: N-terminal GST; dsDNA, one strand shown
Sequence of ETV5 (P41161 whole entry): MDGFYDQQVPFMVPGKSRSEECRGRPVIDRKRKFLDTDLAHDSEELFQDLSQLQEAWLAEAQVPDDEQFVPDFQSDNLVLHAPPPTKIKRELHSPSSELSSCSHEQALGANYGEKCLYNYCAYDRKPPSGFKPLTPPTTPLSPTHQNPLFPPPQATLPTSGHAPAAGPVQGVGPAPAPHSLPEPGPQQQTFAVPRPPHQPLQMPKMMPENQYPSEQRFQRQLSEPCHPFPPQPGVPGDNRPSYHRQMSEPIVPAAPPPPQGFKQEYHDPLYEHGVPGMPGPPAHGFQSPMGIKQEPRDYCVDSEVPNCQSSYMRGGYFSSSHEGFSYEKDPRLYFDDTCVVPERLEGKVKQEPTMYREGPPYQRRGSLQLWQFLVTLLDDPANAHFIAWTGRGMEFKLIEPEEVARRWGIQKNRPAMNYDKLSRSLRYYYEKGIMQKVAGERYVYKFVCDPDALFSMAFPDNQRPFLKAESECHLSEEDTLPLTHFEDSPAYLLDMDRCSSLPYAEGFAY
Procedure, shortened: as §1

HSF1 = HSF1 (Homo sapiens, UniProt Q00613 1-529); details: protein: recombinant; tags: N-terminal GST; chain copies: 3; dsDNA, one strand shown
Sequence of HSF1 (Q00613 whole entry): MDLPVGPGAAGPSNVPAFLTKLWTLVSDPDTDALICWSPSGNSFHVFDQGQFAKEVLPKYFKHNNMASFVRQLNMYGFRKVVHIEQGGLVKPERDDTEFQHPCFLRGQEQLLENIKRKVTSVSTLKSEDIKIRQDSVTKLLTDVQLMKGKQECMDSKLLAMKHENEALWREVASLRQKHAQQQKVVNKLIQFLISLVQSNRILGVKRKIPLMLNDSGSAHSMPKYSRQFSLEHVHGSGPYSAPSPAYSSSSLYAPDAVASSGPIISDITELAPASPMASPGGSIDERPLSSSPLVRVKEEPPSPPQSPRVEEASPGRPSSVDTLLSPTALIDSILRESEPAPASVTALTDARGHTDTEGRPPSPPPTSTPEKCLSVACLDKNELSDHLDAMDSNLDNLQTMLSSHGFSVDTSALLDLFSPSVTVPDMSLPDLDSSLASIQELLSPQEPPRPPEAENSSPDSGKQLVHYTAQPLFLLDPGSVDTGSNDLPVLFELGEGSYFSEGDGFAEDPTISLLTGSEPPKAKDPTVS
Procedure, shortened: as §1

SPIC = molecular target: T2, SPIC (Homo sapiens, UniProt Q8N5J4 1-248); details: protein: recombinant; tags: N-terminal GST; dsDNA, one strand shown
T2 sequence: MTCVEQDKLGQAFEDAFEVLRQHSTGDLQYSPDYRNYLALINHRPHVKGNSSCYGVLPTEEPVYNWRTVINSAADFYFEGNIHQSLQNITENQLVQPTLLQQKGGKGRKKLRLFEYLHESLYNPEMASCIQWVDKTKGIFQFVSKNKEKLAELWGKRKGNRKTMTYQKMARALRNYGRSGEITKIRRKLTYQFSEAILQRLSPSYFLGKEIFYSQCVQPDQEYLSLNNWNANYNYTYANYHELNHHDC
Procedure, shortened: as §1

ELF4 = ELF4 (Homo sapiens, UniProt Q99607 1-663); details: protein: recombinant; tags: N-terminal GST; dsDNA, one strand shown
Sequence of ELF4 (Q99607 whole entry): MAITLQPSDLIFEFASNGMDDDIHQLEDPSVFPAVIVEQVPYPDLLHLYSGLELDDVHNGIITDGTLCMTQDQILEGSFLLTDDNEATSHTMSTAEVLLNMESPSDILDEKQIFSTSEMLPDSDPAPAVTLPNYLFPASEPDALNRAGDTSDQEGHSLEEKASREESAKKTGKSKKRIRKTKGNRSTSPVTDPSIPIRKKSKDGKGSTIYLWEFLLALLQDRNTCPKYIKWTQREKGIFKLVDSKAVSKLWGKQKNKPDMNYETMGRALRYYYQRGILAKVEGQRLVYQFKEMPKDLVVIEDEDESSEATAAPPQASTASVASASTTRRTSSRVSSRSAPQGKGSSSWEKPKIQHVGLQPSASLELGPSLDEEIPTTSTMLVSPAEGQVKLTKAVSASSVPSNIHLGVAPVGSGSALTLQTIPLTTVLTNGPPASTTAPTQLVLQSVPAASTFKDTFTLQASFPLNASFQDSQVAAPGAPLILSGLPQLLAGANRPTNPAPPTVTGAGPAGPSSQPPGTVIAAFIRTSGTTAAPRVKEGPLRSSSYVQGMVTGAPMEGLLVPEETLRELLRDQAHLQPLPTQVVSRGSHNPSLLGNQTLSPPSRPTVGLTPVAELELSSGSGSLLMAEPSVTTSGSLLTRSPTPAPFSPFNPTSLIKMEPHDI
Procedure, shortened: as §1

ELK4 = molecular target: T3, ELK4 (Homo sapiens, UniProt P28324-2 1-405); details: protein: recombinant; tags: N-terminal GST; dsDNA, one strand shown
T3 sequence: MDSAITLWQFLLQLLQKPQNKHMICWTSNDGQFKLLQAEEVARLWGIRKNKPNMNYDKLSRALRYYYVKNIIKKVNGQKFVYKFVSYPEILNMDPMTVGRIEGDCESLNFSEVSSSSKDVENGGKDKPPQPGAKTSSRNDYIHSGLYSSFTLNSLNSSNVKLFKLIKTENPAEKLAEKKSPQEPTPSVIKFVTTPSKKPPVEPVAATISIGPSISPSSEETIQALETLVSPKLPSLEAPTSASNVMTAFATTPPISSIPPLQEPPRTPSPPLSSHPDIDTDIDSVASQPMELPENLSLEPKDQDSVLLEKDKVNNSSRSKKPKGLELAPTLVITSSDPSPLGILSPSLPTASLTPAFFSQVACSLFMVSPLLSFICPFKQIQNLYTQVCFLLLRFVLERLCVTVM
Procedure, shortened: as §1

ETV2 = molecular target: T4, ETV2 (Homo sapiens, UniProt O00321 1-342); details: protein: recombinant; tags: N-terminal GST; dsDNA, one strand shown
T4 sequence: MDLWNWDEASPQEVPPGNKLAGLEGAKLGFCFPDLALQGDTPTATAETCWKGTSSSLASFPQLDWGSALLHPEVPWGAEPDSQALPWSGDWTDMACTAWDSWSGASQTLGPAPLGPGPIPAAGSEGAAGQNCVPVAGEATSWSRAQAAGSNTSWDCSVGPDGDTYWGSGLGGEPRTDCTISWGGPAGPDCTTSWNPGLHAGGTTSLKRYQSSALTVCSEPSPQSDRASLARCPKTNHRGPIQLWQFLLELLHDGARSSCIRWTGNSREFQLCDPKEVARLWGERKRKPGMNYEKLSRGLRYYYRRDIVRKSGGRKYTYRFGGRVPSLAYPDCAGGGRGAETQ
Procedure, shortened: as §1

ELF3 = molecular target: T5, ELF3 (Homo sapiens, UniProt P78545 1-371); details: protein: recombinant; tags: N-terminal GST; dsDNA, one strand shown
T5 sequence: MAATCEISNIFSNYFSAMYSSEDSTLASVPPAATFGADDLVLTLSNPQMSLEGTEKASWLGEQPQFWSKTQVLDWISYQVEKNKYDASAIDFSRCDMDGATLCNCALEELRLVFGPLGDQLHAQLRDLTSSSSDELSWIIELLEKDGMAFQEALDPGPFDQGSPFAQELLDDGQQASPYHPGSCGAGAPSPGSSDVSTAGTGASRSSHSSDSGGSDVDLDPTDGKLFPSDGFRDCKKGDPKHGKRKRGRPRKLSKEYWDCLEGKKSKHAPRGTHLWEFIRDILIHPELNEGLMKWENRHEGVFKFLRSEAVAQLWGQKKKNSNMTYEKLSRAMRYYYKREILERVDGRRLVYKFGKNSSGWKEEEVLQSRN
Procedure, shortened: as §1

CRX = CRX (Homo sapiens, UniProt O43186 1-299); details: protein: recombinant; tags: N-terminal GST; dsDNA, one strand shown
Sequence of CRX (O43186 whole entry): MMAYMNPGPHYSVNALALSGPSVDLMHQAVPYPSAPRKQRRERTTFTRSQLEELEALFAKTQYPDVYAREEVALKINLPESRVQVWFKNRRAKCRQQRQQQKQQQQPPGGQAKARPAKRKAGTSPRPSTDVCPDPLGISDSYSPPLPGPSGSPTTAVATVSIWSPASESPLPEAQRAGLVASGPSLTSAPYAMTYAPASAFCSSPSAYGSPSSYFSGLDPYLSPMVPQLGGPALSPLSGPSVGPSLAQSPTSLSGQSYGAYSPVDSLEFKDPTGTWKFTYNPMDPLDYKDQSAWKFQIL
Procedure, shortened: as §1

ETV1 = ETV1 (Homo sapiens, UniProt P50549 1-477); details: protein: recombinant; tags: N-terminal GST; dsDNA, one strand shown
Sequence of ETV1 (P50549 whole entry): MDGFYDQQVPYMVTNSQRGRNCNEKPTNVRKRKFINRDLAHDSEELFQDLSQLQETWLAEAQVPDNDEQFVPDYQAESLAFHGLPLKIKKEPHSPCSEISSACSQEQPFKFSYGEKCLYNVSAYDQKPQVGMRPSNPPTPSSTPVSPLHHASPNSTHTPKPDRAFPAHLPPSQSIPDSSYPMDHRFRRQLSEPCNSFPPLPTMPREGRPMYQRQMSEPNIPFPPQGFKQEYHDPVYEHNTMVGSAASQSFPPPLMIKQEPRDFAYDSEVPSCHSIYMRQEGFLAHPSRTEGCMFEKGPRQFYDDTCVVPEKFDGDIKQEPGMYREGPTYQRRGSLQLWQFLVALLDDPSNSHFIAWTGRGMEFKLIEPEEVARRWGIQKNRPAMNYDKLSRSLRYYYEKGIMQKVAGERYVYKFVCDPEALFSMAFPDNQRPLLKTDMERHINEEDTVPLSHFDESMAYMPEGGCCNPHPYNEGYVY
Procedure, shortened: as §1

ERF = molecular target: T6, ERF (Homo sapiens, UniProt P50548 1-548); details: protein: recombinant; tags: N-terminal GST; dsDNA, one strand shown
T6 sequence: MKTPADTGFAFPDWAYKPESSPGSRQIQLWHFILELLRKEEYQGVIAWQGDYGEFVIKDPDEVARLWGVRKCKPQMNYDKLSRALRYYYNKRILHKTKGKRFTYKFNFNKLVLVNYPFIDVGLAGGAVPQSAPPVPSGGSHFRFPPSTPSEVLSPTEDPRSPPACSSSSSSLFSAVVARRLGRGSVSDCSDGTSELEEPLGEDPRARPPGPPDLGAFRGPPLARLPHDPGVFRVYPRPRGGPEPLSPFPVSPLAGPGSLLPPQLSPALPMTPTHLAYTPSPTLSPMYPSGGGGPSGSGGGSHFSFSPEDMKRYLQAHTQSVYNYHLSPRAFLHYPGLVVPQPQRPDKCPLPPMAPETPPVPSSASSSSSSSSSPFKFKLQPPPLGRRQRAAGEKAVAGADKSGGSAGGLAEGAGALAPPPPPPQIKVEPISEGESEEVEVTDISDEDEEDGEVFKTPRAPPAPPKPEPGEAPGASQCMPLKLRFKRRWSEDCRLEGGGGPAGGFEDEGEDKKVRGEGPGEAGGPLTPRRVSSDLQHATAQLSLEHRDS
Procedure, shortened: as §1

ETV3L = molecular target: T7, ETV3L (Homo sapiens, UniProt Q6ZN32 1-361); details: protein: recombinant; tags: N-terminal GST; dsDNA, one strand shown
T7 sequence: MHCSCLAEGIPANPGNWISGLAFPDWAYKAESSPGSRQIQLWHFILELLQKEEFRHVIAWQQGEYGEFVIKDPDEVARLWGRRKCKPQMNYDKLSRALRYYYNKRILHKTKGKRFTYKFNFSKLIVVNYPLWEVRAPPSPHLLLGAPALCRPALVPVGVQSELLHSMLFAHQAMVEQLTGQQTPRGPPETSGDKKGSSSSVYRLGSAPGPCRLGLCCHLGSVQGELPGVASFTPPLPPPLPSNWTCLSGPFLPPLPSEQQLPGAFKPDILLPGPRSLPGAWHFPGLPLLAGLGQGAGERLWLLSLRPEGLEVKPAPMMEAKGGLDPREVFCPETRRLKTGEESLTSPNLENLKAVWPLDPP
Procedure, shortened: as §1

ETS2 = molecular target: T8, ETS2 (Homo sapiens, UniProt P15036 1-469); details: protein: recombinant; tags: N-terminal GST; dsDNA, one strand shown
T8 sequence: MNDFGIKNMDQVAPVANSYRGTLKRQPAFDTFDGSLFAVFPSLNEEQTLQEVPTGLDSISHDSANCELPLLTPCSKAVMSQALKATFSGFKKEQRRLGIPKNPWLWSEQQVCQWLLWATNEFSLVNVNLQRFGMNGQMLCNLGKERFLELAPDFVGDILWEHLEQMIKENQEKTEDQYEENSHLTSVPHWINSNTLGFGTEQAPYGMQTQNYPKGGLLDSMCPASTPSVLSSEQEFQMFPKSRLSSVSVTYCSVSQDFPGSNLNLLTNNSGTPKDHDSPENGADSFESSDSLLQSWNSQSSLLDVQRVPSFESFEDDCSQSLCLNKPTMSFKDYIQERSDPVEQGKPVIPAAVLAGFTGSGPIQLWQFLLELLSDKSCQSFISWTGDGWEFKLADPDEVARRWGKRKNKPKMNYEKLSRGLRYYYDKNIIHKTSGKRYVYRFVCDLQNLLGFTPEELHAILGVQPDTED
Procedure, shortened: as §1

SPDEF = molecular target: T9, SPDEF (Homo sapiens, UniProt O95238 1-335); details: protein: recombinant; tags: N-terminal GST; dsDNA, one strand shown
T9 sequence: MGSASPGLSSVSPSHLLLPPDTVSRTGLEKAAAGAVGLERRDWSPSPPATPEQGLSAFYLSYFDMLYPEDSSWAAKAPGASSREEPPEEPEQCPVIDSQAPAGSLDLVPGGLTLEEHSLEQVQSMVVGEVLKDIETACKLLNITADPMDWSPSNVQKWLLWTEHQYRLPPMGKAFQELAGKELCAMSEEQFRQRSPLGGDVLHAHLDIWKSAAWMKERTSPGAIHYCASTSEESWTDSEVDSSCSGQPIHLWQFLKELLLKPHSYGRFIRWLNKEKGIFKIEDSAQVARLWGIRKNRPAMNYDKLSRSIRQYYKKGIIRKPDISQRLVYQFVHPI
Procedure, shortened: as §1

ETV7 = molecular target: T10, ETV7 (Homo sapiens, UniProt Q9Y603 1-341); details: protein: recombinant; tags: N-terminal GST; dsDNA, one strand shown
T10 sequence: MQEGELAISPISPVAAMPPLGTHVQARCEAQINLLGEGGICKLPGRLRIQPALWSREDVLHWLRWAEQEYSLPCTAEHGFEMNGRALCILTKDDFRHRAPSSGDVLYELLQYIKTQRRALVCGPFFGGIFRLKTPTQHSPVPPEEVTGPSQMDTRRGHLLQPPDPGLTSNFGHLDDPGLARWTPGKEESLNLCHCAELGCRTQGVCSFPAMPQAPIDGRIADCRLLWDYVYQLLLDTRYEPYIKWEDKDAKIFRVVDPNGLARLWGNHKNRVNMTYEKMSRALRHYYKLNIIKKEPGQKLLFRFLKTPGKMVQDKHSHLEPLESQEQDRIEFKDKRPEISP
Procedure, shortened: as §1

ELF5 = molecular target: T11, ELF5 (Homo sapiens, UniProt Q9UKW6-2 1-255); details: protein: recombinant; tags: N-terminal GST; dsDNA, one strand shown
T11 sequence: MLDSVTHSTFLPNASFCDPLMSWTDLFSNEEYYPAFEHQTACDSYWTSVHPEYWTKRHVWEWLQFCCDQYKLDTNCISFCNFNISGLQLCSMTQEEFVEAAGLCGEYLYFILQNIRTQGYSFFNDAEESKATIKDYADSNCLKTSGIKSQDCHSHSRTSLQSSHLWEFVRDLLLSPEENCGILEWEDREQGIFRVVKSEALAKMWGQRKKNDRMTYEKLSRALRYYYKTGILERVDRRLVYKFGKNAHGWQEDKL
Procedure, shortened: as §1

ETV3 = molecular target: T12, ETV3 (Homo sapiens, UniProt P41162-2 1-143); details: protein: recombinant; tags: N-terminal GST; dsDNA, one strand shown
T12 sequence: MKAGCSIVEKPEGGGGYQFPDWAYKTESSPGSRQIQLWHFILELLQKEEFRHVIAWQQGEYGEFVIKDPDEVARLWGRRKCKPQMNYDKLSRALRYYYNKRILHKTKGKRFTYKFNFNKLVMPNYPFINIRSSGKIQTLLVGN
Procedure, shortened: as §1

ETV6 = ETV6 (Homo sapiens, UniProt P41212 1-452); details: protein: recombinant; tags: N-terminal GST; dsDNA, one strand shown
Sequence of ETV6 (P41212 whole entry): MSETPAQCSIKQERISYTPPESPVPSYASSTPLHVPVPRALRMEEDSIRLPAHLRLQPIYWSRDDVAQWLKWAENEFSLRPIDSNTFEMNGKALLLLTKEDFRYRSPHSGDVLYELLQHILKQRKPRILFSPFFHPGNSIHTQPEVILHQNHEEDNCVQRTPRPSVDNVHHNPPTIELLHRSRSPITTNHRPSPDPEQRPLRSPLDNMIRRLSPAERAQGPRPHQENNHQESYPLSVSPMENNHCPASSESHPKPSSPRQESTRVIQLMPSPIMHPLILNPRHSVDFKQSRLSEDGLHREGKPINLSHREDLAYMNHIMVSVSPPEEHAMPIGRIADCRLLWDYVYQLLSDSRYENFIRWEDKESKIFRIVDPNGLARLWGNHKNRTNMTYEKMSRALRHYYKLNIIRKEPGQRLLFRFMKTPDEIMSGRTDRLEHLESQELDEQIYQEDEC
Procedure, shortened: as §1

For TTCGAC, the binding signal (FEV) was 1.5 fold enrichment (6-mer frequency, TF over GST control), the binding signal (ETV5) was 1.46 fold enrichment (6-mer frequency, TF over GST control) and the binding signal (HSF1) was 1.75 fold enrichment (6-mer frequency, TF over GST control). The binding signal (SPIC) was 1.35 fold enrichment (6-mer frequency, TF over GST control), the binding signal (ELF4) was 1.63 fold enrichment (6-mer frequency, TF over GST control) and the binding signal (ELK4) was 1.43 fold enrichment (6-mer frequency, TF over GST control). The binding signal (ETV2) was 1.35 fold enrichment (6-mer frequency, TF over GST control), the binding signal (ELF3) was 1.46 fold enrichment (6-mer frequency, TF over GST control) and the binding signal (CRX) was 1.44 fold enrichment (6-mer frequency, TF over GST control). For the same sequence, the binding signal (ETV1) was 1.44 fold enrichment (6-mer frequency, TF over GST control), the binding signal (ERF) was 1.43 fold enrichment (6-mer frequency, TF over GST control) and the binding signal (ETV3L) was 1.39 fold enrichment (6-mer frequency, TF over GST control). The binding signal (ETS2) was 1.42 fold enrichment (6-mer frequency, TF over GST control), the binding signal (SPDEF) was 1.36 fold enrichment (6-mer frequency, TF over GST control) and the binding signal (ETV7) was 1.37 fold enrichment (6-mer frequency, TF over GST control). The binding signal (ELF5) was 1.36 fold enrichment (6-mer frequency, TF over GST control), the binding signal (ETV3) was 1.45 fold enrichment (6-mer frequency, TF over GST control) and the binding signal (ETV6) was 1.3 fold enrichment (6-mer frequency, TF over GST control).
